Assay results reported in PubChem BioAssay (NCI).
The panel holds about 79,000 compounds, 15% with a hit somewhere; the sample as a whole holds those more often. The source made the active and inactive calls. Rule as the data show it: active = growth inhibition above about 70%; inactive = the rest.

Columns and labels:
[1] = NCI Yeast Anticancer Drug Screen. Data for the mlh1 strain (AID 171);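 also: 0% = growth of vehicle-treated control cultures of the same strain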; details: S. cerevisiae mlh1 strain growth inhibition, stronger effect = higher value
Procedure, shortened: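 Steps: expose the defined-mutant yeast strain to compound; expose a parallel culture to vehicle; measure growth; express compound effect as inhibition relative to the vehicle culture.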

[2] = NCI Yeast Anticancer Drug Screen. Data for the sgs1 strain (AID 173);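 also: 0% = growth of vehicle-only control cultures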; details: S. cerevisiae sgs1 mutant, stronger effect = higher value
Procedure, shortened: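 Treat defined-mutant yeast with compound; measure growth; calculate inhibition relative to vehicle-treated cells.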

[3] = NCI Yeast Anticancer Drug Screen. Data for the mlh1 rad18 strain (AID 175); details: S. cerevisiae mlh1 rad18 strain growth inhibition, stronger effect = higher value
Procedure, shortened: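 Test agents were incubated with a yeast strain of defined genotype (DNA damage repair defect). Inhibition of growth was derived by comparison with vehicle-exposed cultures.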

[4] = NCI Yeast Anticancer Drug Screen. Data for the rad18 strain (AID 177); details: S. cerevisiae rad18 mutant growth inhibition, stronger effect = higher value
Procedure, shortened: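 A genetically defined yeast mutant impaired in DNA damage repair was treated with test compounds, then its growth was measured against cultures receiving vehicle alone.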

[5] = NCI Yeast Anticancer Drug Screen. Data for the rad52 strain (AID 147);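 also: 0% = growth of vehicle-treated control cultures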; details: S. cerevisiae rad52 mutant growth inhibition, stronger effect = higher value
Procedure, shortened: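 Screen used a yeast mutant impaired in DNA repair. After compound exposure, growth was measured. Values reflect inhibition compared with vehicle-treated cells.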

[6] = NCI Yeast Anticancer Drug Screen. Data for the wt1 strain (AID 149);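 also: 0% = growth of vehicle-treated wt1 cultures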; details: S. cerevisiae wt1 strain (SPY 50644) growth inhibition, stronger effect = higher value
Procedure, shortened: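 Measured: growth of wt1 yeast under compound versus vehicle treatment, reported as inhibition.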

[7] = NCI Yeast Anticancer Drug Screen. Data for the rad50EPP+ strain (AID 151);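 also: 0% = growth of vehicle-treated control cultures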; details: S. cerevisiae rad50 mutant strain, stronger effect = higher value
Procedure, shortened: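 Exposing the rad50EPP+ strain to each compound, growth was compared with vehicle-only cultures to give inhibition.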

[8] = NCI Yeast Anticancer Drug Screen. Data for the rad50 strain (AID 155);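 also: 0% = growth of vehicle-only cultures of the same strain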; details: S. cerevisiae rad50 strain growth inhibition, stronger effect = higher value
Procedure, shortened: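 Growth of the mutant yeast was measured after compound exposure and referenced to vehicle-treated cultures.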

[9] = NCI Yeast Anticancer Drug Screen. Data for the mec2-1 strain (AID 157); details: S. cerevisiae mec2-1 strain, stronger effect = higher value
Procedure, shortened: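 Readout is yeast growth inhibition, normalised to vehicle-treated controls, in the mec2-1 strain exposed to compound.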

[10] = NCI Yeast Anticancer Drug Screen. Data for the rad14 strain (AID 159);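 also: 0% = growth of vehicle-treated control cultures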; details: S. cerevisiae rad14 strain growth inhibition, stronger effect = higher value
Procedure, shortened: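 Here, inhibition of yeast growth was measured after compound exposure, using a strain with a genetic defect in DNA damage repair and vehicle-treated cultures as the reference.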

[11] = NCI Yeast Anticancer Drug Screen. Data for the sgs1 mgt1 strain (AID 161);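 also: 0% = growth of cultures given vehicle only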; details: S. cerevisiae sgs1 mgt1 strain, stronger effect = higher value
Procedure, shortened: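 Percent growth inhibition was derived by comparing compound-exposed mutant yeast with vehicle-exposed cultures. The strain carries alterations in DNA damage repair.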

[12] = NCI Yeast Anticancer Drug Screen. Data for the CLN2oe strain (AID 163);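 also: 0% = growth of vehicle-only control cultures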; details: S. cerevisiae CLN2oe strain, stronger effect = higher value
Procedure, shortened: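 Values reflect how much compound exposure reduced yeast growth, referenced to vehicle-exposed cells. Assay organism is a strain with a defined genetic change affecting cell-cycle control.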

[13] = NCI Yeast Anticancer Drug Screen. Data for the cln2 rad14 strain (AID 165);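 also: 0% = growth equal to vehicle treated cultures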; details: S. cerevisiae cln2 rad14 strain, stronger effect = higher value
Procedure, shortened: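 Relative to vehicle controls, growth inhibition of compound-treated cln2 rad14 yeast was recorded.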

[14] = NCI Yeast Anticancer Drug Screen. Data for the bub3 strain (AID 167); details: S. cerevisiae bub3 mutant strain, stronger effect = higher value
Procedure, shortened: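 Whole-cell yeast assay. The mutant strain was incubated with compounds, and growth inhibition was determined by comparison with vehicle-treated cells.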

[15] = NCI Yeast Anticancer Drug Screen. Data for the wt2 strain (AID 169);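 also: 0% = growth of vehicle-treated yeast cultures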; details: S. cerevisiae wt2 strain growth inhibition, stronger effect = higher value
Procedure, shortened: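 Values express reduction in yeast growth under compound treatment, referenced to vehicle-treated cells.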

[16] = at 5.0 µM (retest, dose inferred, filed as 0.5)
[17] = at 50.0 µM (retest, dose inferred, filed as 5.0)

Measured: growth inhibition

Cc1cccc(/C=N\NC(=S)N2CCCCC2)n1
active: [1]; at 11.0 µM 98% | [1]; at 33.0 µM 98% | [1]; at 100.0 µM 99% | [2]; at 3.7 µM 93% | [2]; at 11.0 µM 98% | [2]; at 33.0 µM 99% | [2]; at 100.0 µM 98% | [3]; [16] 98% | [3]; [17] 99% | [3]; at 50.0 µM 88.7% | [4]; at 3.7 µM 92% | [4]; at 11.0 µM 97% | [4]; at 33.0 µM 98% | [4]; at 100.0 µM 98%
inactive: [1]; at 1.2 µM -33% | [1]; at 3.7 µM 63% | [2]; at 1.2 µM 2% | [4]; at 1.2 µM -7%

Nc1nc(N)c2cc(Sc3ccc4ccccc4c3)ccc2n1
active: [5]; at 11.0 µM 92% | [5]; at 33.0 µM 96% | [5]; at 100.0 µM 92% | [6]; at 33.0 µM 86% | [6]; at 100.0 µM 89% | [8]; at 11.0 µM 90% | [8]; at 33.0 µM 95% | [8]; [17] 98% | [8]; at 50.0 µM 88.1% | [8]; at 100.0 µM 92% | [9]; [16] 79% | [9]; at 11.0 µM 94% | [9]; at 33.0 µM 95% | [9]; [17] 99% | [9]; at 50.0 µM 91.3% | [9]; at 100.0 µM 95% | [10]; at 33.0 µM 96% | [10]; at 100.0 µM 94% | [11]; [17] 97% | [11]; at 50.0 µM 89% | [12]; at 33.0 µM 85% | [12]; at 100.0 µM 89% | [13]; [17] 85% | [13]; at 50.0 µM 86.7% | [14]; at 11.0 µM 74% | [14]; at 33.0 µM 94% | [14]; [17] 97% | [14]; at 50.0 µM 85.8% | [14]; at 100.0 µM 93% | [15]; at 33.0 µM 87% | [15]; at 100.0 µM 92% | [2]; at 11.0 µM 80% | [2]; at 33.0 µM 94% | [2]; at 100.0 µM 91% | [3]; [17] 96% | [3]; at 50.0 µM 83.8% | [4]; at 11.0 µM 78% | [4]; at 33.0 µM 93% | [4]; at 100.0 µM 93%
inactive: [5]; at 1.2 µM 28% | [5]; at 3.7 µM 69% | [6]; at 1.2 µM 1% | [6]; at 3.7 µM 10% | [6]; at 11.0 µM 44% | [7]; at 1.2 µM 17% | [7]; at 3.7 µM 31% | [7]; at 11.0 µM 31% | [7]; at 33.0 µM 65% | [7]; at 100.0 µM 63% | [8]; at 1.2 µM -8% | [8]; at 3.7 µM 43% | [8]; [16] 55% | [9]; at 1.2 µM -13% | [9]; at 3.7 µM 61% | [10]; at 1.2 µM -13% | [10]; at 3.7 µM -2% | [10]; at 11.0 µM 69% | [11]; [16] 62% | [12]; at 1.2 µM 2% | [12]; at 3.7 µM 9% | [12]; at 11.0 µM 50% | [13]; [16] 10% | [14]; at 1.2 µM -21% | [14]; at 3.7 µM -4% | [14]; [16] 30% | [15]; at 1.2 µM -18% | [15]; at 3.7 µM 25% | [15]; at 11.0 µM 69% | [2]; at 1.2 µM 3% | [2]; at 3.7 µM 38% | [3]; [16] 60% | [4]; at 1.2 µM -6% | [4]; at 3.7 µM 27%

CCOC(=O)c1csc(Br)n1
inactive: [5]; at 1.2 µM -2% | [5]; at 3.7 µM -3% | [5]; at 11.0 µM -7% | [5]; at 33.0 µM -5% | [5]; at 100.0 µM -9% | [6]; at 1.2 µM 3% | [6]; at 3.7 µM -3% | [6]; at 11.0 µM -3% | [6]; at 33.0 µM -3% | [6]; at 100.0 µM -5% | [7]; at 1.2 µM -2% | [7]; at 3.7 µM 4% | [7]; at 11.0 µM -2% | [7]; at 33.0 µM 0% | [7]; at 100.0 µM -4% | [8]; at 1.2 µM -5% | [8]; at 3.7 µM 1% | [8]; [16] -4% | [8]; at 11.0 µM 0% | [8]; at 33.0 µM -1% | [8]; [17] -3% | [8]; at 100.0 µM -12% | [9]; at 1.2 µM -7% | [9]; at 3.7 µM -2% | [9]; [16] -16% | [9]; at 11.0 µM -3% | [9]; at 33.0 µM -5% | [9]; [17] -7% | [9]; at 100.0 µM -3% | [10]; at 1.2 µM 0% | [10]; at 3.7 µM 2% | [10]; at 11.0 µM -2% | [10]; at 33.0 µM -4% | [10]; at 100.0 µM -8% | [11]; [16] -18% | [11]; [17] -6% | [12]; at 1.2 µM -2% | [12]; at 3.7 µM -5% | [12]; at 11.0 µM 0% | [12]; at 33.0 µM 0% | [12]; at 100.0 µM -4% | [13]; [16] -8% | [13]; [17] 39% | [14]; at 1.2 µM -5% | [14]; at 3.7 µM -4% | [14]; [16] -11% | [14]; at 11.0 µM -6% | [14]; at 33.0 µM -6% | [14]; [17] -7% | [14]; at 100.0 µM -14% | [15]; at 1.2 µM -2% | [15]; at 3.7 µM -2% | [15]; at 11.0 µM -2% | [15]; at 33.0 µM -4% | [15]; at 100.0 µM -4% | [1]; at 1.2 µM 3% | [1]; at 3.7 µM -7% | [1]; at 11.0 µM 0% | [1]; at 33.0 µM 3% | [1]; at 100.0 µM 0% | [2]; at 1.2 µM -2% | [2]; at 3.7 µM -2% | [2]; at 11.0 µM -1% | [2]; at 33.0 µM -3% | [2]; at 100.0 µM -6% | [3]; [16] -16% | [3]; [17] -18% | [4]; at 1.2 µM -1% | [4]; at 3.7 µM -3% | [4]; at 11.0 µM 1% | [4]; at 33.0 µM -4% | [4]; at 100.0 µM -14%
active: [8]; at 50.0 µM 98.6% | [9]; at 50.0 µM 99.5% | [11]; at 50.0 µM 97.8% | [13]; at 50.0 µM 83.5% | [14]; at 50.0 µM 99% | [3]; at 50.0 µM 78.3%
